About 7,900 targets were measured; listed, in parts, are those with a hit and a random draw of the rest. About 0.6% of all pairs of compound and target were hits.
Legend:
Experiment in all cases: log2 fold change, soluble protein after heating vs DMSO (PISA); higher = thermal stabilisation; K562 cells, 10 uM, 30 min; active = over 0.2 and 3.5 SD of the protein, either way, in both replicates (recomputed)
erlotinib = compound: C#Cc1cccc(Nc2ncnc3cc(OCCOC)c(OCCOC)cc23)c1 [erlotinib]
Method in brief: (§1)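 Aliquots of K562 cells (2×10^6 cells/mL) treated with 10 μM compound for 30 min were heated for 3 min over 48°C-58°C. After pooling and extraction in PBS with 0.5% NP-40 at 4°C, soluble protein from a 21,000xg, 90 min spin was quantified by TMTpro 16plex LC-MS/MS with channel sums equalised. Thermal stability is expressed against control samples, from duplicates, as a log2 fold change.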

[1] = compound: C/C(=N\NC(=O)C1=CC(=CC=C1)S(=O)(=O)N2CCOCC2)/C3=C(C=CC(=C3)Cl)O
Method in brief: as §1

[2] = compound: C1=CC(=C(C=C1Cl)C2=NC3=NC=CN=C3C(=N2)NC4=CC=NC=C4)F
Method in brief: as §1

[3] = compound: C1=CC(=CC=C1C2=NC3=C(N2)C=C(C=C3)C(=O)N)OC4=CC=C(C=C4)Cl
Method in brief: as §1

[4] = compound: C1=CC2=C(C=CC(=C2)/C=C\3/C(=O)NC(=NCC4=CC=CS4)S3)N=C1
Method in brief: as §1

[5] = compound: C1=CC2=NC=CN=C2C=C1/C=C/3\C(=O)NC(=O)S3
Method in brief: as §1

[6] = compound: C1=CC=C(C=C1)C2=NC(=C(N2)C3=CC=NC=C3)C4=CC(=C(C=C4)Cl)O
Method in brief: as §1

[7] = compound: C1=CC=C2C(=C1)C3=NNC4=CC=CC(=C43)C2=O
Method in brief: as §1

[8] = compound: C1CCN(C1)C(=O)NC2=CC=CC(=C2)NC3=NC=C(C(=N3)NCCC4=CN=CN4)Br
Method in brief: as §1

[9] = compound: C1CN(CCC1(CC2=CC=C(C=C2)Cl)N)C3=NC=NC4=C3C=CN4
Method in brief: as §1

IRAK-1-4 Inhibitor I = compound: C1COCCN1CCN2C3=CC=CC=C3N=C2NC(=O)C4=CC(=CC=C4)[N+](=O)[O-] [IRAK-1-4 Inhibitor I]
Method in brief: as §1

ibrutinib = compound: C=CC(=O)N1CCC[C@@H](n2nc(-c3ccc(Oc4ccccc4)cc3)c3c(N)ncnc32)C1 [ibrutinib]
Method in brief: as §1

[10] = compound: CC(=O)c1cnc2ccc(-c3cc(Cl)c(O)c(Cl)c3)nc2c1N[C@H]1CC[C@H](CN(C)C)CC1
Method in brief: as §1

ralimetinib = compound: CC(C)(C)Cn1c(N)nc2ccc(-c3[nH]c(C(C)(C)C)nc3-c3ccc(F)cc3)nc21 [ralimetinib]
Method in brief: as §1

[11] = compound: CC(C)(O)CC(=O)NCCn1ccc2ncnc(Nc3ccc(Oc4cccc(C(F)(F)F)c4)c(Cl)c3)c21
Method in brief: as §1

[12] = compound: CC(C)C1=C2N=C(C=C(N2N=C1)NCC3=CC=CC=C3)NCCCCCCN
Method in brief: as §1

[13] = compound: CC(C)C[C@@H](C=O)NC(=O)[C@H](CC(C)C)NC(=O)[C@H](CC(C)C)NC(=O)OCc1ccccc1
Method in brief: as §1

pinometostat = compound: CC(C)N(C[C@H]1O[C@@H](n2cnc3c(N)ncnc32)[C@H](O)[C@@H]1O)[C@H]1C[C@@H](CCc2nc3cc(C(C)(C)C)ccc3[nH]2)C1 [pinometostat]
Method in brief: as §1

[14] = compound: CC1=C(C(CC(=O)N1)C2=CC=C(C=C2)C(F)(F)F)C(=O)NC3=C(C=C4C(=C3)C=NN4)F
Method in brief: as §1

[15] = compound: CC1=C(C2=C(C=C1)C(=O)C3=CC=CC=C3N2CCCN)C
Method in brief: as §1

Measured: log2 fold change

AMFR (UniProt Q9UKV5)
inactive: erlotinib 0.116 | [1] 0 | [2] -0.022 | [3] -0.062 | [4] -0.046 | [5] 0.058 | [6] 0.026 | [7] -0.062 | [8] 0.002 | [9] -0.009 | IRAK-1-4 Inhibitor I -0.083 | ibrutinib -0.039 | [10] 0.07 | ralimetinib 0.117 | [11] -0.034 | [13] 0.12 | pinometostat 0.077 | [14] -0.011 | [15] 0.019
active: [12] -0.375

ATP12A isoform 2 (UniProt P54707)
inactive: erlotinib 0.01 | [1] -0.002 | [2] 0.025 | [3] 0.014 | [4] 0.007 | [5] 0.026 | [6] 0.025 | [7] -0.049 | [8] -0.051 | [9] 0.05 | IRAK-1-4 Inhibitor I 0.013 | ibrutinib 0.009 | [10] -0.033 | ralimetinib -0.031 | [11] -0.036 | [12] 0.162 | [13] -0.005 | pinometostat -0.03 | [14] -0.02 | [15] 0.086

ACBD6 (UniProt Q9BR61)
Chain of UniProt Q9BR61 (Q9BR61 whole entry, looked up): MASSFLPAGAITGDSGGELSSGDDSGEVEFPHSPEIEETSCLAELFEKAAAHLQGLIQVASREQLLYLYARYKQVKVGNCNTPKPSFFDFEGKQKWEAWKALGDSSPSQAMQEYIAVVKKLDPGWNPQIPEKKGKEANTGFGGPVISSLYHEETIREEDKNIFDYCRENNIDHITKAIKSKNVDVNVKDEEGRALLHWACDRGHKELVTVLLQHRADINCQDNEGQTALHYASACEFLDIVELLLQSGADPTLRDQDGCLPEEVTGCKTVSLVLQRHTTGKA
active: [10] 0.477
inactive: erlotinib 0.056 | [1] -0.031 | [2] 0.134 | [3] 0.108 | [4] 0.007 | [5] 0.011 | [6] -0.078 | [7] 0.073 | [8] -0.186 | [9] -0.216 | IRAK-1-4 Inhibitor I -0.072 | ibrutinib 0.009 | ralimetinib -0.169 | [11] -0.068 | [12] 0.173 | [13] 0.159 | pinometostat 0.008 | [14] 0.023 | [15] 0.074

ATAD3A isoform 2 (UniProt Q9NVI7)
active: [12] -0.468
inactive: erlotinib -0.036 | [1] 0.02 | [2] -0.045 | [3] 0.006 | [4] -0.038 | [5] -0.013 | [6] -0.04 | [7] 0.017 | [8] 0.037 | [9] -0.101 | IRAK-1-4 Inhibitor I -0.005 | ibrutinib 0.08 | [10] -0.075 | ralimetinib 0.009 | [11] -0.023 | [13] 0.075 | pinometostat 0.082 | [14] 0 | [15] 0.096

AGPAT1 (UniProt Q99943)
Chain of UniProt Q99943 (Q99943 whole entry, looked up): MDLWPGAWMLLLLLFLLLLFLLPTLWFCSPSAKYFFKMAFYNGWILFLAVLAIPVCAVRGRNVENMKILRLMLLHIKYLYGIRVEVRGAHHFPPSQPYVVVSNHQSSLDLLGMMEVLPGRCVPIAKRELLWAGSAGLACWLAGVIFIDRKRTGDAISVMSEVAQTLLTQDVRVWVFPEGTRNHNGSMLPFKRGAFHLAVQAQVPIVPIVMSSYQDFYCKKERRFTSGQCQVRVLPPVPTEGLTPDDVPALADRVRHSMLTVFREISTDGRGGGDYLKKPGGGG
inactive: erlotinib 0.04 | [1] -0.004 | [2] 0.008 | [3] -0.014 | [4] 0.013 | [5] 0.029 | [6] -0.015 | [7] -0.001 | [8] 0.001 | [9] 0.048 | IRAK-1-4 Inhibitor I 0 | ibrutinib -0.083 | [10] -0.051 | ralimetinib 0.012 | [11] -0.109 | [12] 0.06 | [13] -0.005 | pinometostat 0.02 | [14] -0.006 | [15] -0.017

ARAF (UniProt P10398)
Chain of UniProt P10398 (P10398 whole entry, looked up): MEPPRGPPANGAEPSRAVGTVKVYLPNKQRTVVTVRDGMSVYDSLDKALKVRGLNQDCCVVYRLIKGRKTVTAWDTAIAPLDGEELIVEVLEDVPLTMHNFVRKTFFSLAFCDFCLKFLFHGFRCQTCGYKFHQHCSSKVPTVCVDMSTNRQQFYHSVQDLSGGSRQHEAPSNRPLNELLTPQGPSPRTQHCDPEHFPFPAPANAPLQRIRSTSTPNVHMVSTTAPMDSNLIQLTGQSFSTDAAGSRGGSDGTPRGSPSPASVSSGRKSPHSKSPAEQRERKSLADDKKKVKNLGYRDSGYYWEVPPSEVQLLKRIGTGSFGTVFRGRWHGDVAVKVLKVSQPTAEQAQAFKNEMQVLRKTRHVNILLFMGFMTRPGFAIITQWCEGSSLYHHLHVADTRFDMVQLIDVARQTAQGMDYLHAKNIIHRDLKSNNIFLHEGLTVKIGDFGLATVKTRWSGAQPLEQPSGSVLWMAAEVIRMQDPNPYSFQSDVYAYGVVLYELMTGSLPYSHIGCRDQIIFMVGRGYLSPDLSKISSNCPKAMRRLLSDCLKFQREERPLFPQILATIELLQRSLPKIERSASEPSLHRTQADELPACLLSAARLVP
inactive: erlotinib 0.014 | [1] 0.096 | [2] 0.061 | [3] 0.014 | [4] 0.26 | [5] -0.012 | [6] 0.077 | [7] -0.187 | [8] -0.017 | [9] 0.035 | IRAK-1-4 Inhibitor I 0.011 | ibrutinib 0.005 | [10] -0.13 | ralimetinib 0.097 | [11] -0.064 | [12] -0.056 | [13] 0.021 | pinometostat 0.043 | [14] -0.018 | [15] 0.041

ADK (UniProt P55263)
Chain of UniProt P55263 (P55263 whole entry, looked up): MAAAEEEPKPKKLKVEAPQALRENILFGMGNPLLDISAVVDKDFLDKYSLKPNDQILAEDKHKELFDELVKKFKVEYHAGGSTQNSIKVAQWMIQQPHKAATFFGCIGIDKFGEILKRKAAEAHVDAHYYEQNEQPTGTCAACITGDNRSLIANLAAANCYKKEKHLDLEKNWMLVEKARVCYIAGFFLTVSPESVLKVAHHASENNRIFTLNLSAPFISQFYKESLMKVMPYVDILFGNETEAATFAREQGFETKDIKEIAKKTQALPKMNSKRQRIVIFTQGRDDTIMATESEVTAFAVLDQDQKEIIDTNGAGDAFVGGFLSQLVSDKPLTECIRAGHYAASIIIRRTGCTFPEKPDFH
inactive: erlotinib 0.293 | [1] -0.034 | [2] 0.06 | [3] -0.062 | [4] 0.079 | [5] 0.005 | [6] 0.035 | [7] 0.042 | [8] -0.032 | [9] 0.085 | IRAK-1-4 Inhibitor I 0.08 | ibrutinib 0.034 | [10] 0.184 | ralimetinib 0.246 | [11] -0.002 | [12] 0.074 | [13] -0.058 | pinometostat 0.016 | [14] -0.101 | [15] -0.001

AGRN (UniProt O00468)
inactive: erlotinib 0.064 | [1] -0.013 | [2] -0.039 | [3] -0.125 | [4] 0.071 | [5] -0.048 | [7] 0.024 | [8] -0.091 | [9] 0.05 | IRAK-1-4 Inhibitor I -0.205 | ibrutinib 0.09 | [10] -0.025 | ralimetinib 0.125 | [11] -0.022 | [12] 0.156 | [13] -0.066 | pinometostat -0.005 | [14] 0.078 | [15] 0.014
active: [6] 0.366

BAD (UniProt Q92934)
Chain of UniProt Q92934 (Q92934 whole entry, looked up): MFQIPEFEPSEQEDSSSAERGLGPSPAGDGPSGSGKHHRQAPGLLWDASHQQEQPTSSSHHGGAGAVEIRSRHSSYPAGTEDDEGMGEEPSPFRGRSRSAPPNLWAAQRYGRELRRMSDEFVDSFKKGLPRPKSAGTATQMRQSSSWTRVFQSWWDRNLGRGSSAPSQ
inactive: erlotinib 0.049 | [1] 0.079 | [2] 0.022 | [3] 0.124 | [4] 0.083 | [5] 0.023 | [6] 0.01 | [7] 0.025 | IRAK-1-4 Inhibitor I 0.057 | ibrutinib 0.024 | [10] -0.061 | ralimetinib -0.054 | [11] 0.077 | [12] -0.04 | [13] -0.041 | pinometostat 0.012 | [14] 0.065

B4GALNT1 (UniProt Q00973)
Chain of UniProt Q00973 (Q00973 whole entry, looked up): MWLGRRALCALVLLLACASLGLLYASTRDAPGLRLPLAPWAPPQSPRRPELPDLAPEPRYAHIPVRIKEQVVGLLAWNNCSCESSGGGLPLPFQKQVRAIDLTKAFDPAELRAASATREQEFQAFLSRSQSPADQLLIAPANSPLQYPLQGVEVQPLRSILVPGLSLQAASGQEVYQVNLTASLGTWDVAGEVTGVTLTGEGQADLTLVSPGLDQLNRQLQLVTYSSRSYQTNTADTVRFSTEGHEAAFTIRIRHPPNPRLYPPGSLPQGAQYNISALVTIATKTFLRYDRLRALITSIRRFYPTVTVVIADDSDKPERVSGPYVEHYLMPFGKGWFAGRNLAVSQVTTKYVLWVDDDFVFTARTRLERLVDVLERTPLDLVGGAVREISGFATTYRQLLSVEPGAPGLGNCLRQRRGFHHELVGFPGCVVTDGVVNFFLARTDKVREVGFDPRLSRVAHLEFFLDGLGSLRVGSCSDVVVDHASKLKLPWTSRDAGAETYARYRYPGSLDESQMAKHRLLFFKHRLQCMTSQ
inactive: erlotinib -0.176 | [1] -0.006 | [2] 0.029 | [3] 0.101 | [4] 0.124 | [5] -0.038 | [6] -0.073 | [7] -0.189 | [8] 0.069 | [9] -0.141 | IRAK-1-4 Inhibitor I 0.01 | ibrutinib -0.159 | [10] -0.188 | ralimetinib -0.129 | [11] 0.017 | [12] 0.038 | [13] 0.052 | pinometostat -0.101 | [14] -0.119 | [15] 0.057

BRD8 isoform 2 (UniProt Q9H0E9)
Chain of UniProt Q9H0E9 (Q9H0E9 whole entry, looked up): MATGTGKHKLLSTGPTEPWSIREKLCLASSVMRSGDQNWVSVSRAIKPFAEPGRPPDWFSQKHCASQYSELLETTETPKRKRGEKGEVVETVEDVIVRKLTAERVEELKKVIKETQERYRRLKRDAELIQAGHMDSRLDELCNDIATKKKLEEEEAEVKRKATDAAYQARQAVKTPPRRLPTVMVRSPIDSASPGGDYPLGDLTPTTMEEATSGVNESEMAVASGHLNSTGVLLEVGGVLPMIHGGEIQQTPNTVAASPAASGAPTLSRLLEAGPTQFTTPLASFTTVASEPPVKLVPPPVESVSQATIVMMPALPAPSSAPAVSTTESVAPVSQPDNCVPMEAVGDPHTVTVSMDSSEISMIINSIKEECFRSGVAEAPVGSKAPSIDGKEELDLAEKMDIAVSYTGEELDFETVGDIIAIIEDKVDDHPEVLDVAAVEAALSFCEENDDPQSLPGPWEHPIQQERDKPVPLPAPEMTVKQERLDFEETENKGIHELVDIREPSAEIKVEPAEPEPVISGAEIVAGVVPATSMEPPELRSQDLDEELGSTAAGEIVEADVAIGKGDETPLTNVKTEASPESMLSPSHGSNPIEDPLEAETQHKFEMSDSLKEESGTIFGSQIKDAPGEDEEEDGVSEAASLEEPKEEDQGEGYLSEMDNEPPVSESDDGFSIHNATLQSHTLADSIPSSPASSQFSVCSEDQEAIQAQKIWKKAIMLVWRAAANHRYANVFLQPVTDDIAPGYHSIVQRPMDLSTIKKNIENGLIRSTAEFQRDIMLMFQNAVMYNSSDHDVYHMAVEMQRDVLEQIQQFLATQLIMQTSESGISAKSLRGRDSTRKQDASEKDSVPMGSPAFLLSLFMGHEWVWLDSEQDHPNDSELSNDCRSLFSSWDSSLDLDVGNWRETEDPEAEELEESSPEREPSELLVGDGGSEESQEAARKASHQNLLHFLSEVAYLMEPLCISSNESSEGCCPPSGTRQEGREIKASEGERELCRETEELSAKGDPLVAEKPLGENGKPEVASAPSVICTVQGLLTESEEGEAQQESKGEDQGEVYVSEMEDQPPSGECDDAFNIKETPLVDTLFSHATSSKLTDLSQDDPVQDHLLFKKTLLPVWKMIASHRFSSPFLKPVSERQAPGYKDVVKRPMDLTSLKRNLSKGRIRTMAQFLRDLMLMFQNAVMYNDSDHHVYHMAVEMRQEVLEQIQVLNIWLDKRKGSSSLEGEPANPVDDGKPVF
inactive: erlotinib 0.157 | [1] 0.016 | [2] 0.029 | [3] 0.082 | [4] 0.035 | [5] 0.055 | [6] -0.152 | [7] -0.044 | [8] -0.027 | [9] 0.021 | IRAK-1-4 Inhibitor I 0.028 | ibrutinib 0 | [10] 0.036 | ralimetinib -0.103 | [11] 0.021 | [12] -0.003 | [13] 0.093 | pinometostat 0.01 | [15] -0.071

ATRN (UniProt O75882)
inactive: erlotinib 0.006 | [1] 0.037 | [2] -0.113 | [3] -0.148 | [4] 0.098 | [5] 0.04 | [7] -0.166 | [8] -0.052 | [9] 0.018 | IRAK-1-4 Inhibitor I -0.084 | ibrutinib 0.083 | [10] 0.012 | [11] -0.02 | [12] 0.033 | pinometostat 0.079 | [14] -0.08 | [15] 0.044

AP4S1 (UniProt Q9Y587)
Chain of UniProt Q9Y587 (Q9Y587 whole entry, looked up): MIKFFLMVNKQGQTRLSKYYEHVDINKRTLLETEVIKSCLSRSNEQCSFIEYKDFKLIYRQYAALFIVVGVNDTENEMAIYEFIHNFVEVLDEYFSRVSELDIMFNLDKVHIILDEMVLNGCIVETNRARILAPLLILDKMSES
inactive: erlotinib -0.014 | [1] -0.013 | [2] -0.015 | [3] 0.078 | [5] 0 | [7] -0.111 | IRAK-1-4 Inhibitor I -0.061 | ibrutinib -0.12 | [10] 0.008 | [11] -0.079 | [12] 0 | pinometostat -0.145 | [14] 0.027
active: [4] -0.456

ATIC (UniProt P31939)
inactive: erlotinib 0.031 | [1] 0.033 | [2] 0.062 | [3] 0.006 | [4] 0.005 | [5] -0.067 | [6] 0.094 | [7] 0.016 | [8] -0.031 | [9] 0.035 | IRAK-1-4 Inhibitor I 0.018 | ibrutinib 0.013 | [10] -0.015 | ralimetinib -0.007 | [11] 0 | [12] 0.079 | [13] -0.044 | pinometostat -0.04 | [14] -0.023 | [15] 0.064

BRD4 (UniProt O60885)
inactive: erlotinib -0.151 | [1] 0.078 | [2] 0.054 | [3] 0.003 | [4] 0.025 | [5] -0.003 | [6] 0.213 | [7] -0.002 | [8] -0.121 | [9] -0.117 | ibrutinib -0.018 | [10] -0.254 | ralimetinib -0.174 | [11] -0.011 | [12] 0.094 | [13] -0.035 | [14] 0.047 | [15] 0.101

ARHGAP25 isoform 4 (UniProt P42331)
Chain of UniProt P42331 (P42331 whole entry, looked up): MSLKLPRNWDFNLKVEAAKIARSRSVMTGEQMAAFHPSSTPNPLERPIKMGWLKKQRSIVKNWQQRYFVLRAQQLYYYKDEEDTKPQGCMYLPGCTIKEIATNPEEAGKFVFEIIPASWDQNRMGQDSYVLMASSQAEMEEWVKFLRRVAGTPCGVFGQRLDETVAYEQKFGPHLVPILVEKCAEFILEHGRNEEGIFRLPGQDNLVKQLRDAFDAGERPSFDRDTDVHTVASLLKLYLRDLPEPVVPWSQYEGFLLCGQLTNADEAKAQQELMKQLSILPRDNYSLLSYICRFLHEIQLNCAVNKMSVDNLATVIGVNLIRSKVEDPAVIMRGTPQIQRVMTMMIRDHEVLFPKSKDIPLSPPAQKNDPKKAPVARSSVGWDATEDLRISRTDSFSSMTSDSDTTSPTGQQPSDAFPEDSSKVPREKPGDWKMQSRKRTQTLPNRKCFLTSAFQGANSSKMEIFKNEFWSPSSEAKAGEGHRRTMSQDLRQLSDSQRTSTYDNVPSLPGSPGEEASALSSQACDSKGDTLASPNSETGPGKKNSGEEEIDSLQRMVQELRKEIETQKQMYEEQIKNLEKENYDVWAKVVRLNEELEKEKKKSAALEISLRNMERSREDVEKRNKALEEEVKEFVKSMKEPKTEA
inactive: erlotinib 0.07 | [1] 0.165 | [2] 0.109 | [3] -0.284 | [4] 0.042 | [5] -0.192 | [7] -0.062 | [8] 0.052 | [9] -0.147 | ibrutinib -0.064 | [10] -0.16 | [11] -0.465 | [14] -0.418 | [15] 0.066
active: [12] -0.961

AIF1 (UniProt P55008)
Chain of UniProt P55008 (P55008 whole entry, looked up): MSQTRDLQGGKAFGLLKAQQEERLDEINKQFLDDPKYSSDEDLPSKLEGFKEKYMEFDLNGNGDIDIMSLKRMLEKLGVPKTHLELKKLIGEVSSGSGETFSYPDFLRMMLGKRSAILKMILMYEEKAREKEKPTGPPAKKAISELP
inactive: erlotinib 0.155 | [1] -0.02 | [2] 0.09 | [3] 0.08 | [4] -0.051 | [5] 0.093 | [6] 0.058 | [7] -0.126 | ibrutinib 0.012 | [10] 0.028 | ralimetinib -0.112 | [11] 0.035 | [12] -0.033 | [13] 0.07
